# High-throughput results: PubChem BioAssay, several laboratories
# tim10-1 inh – growth inhibitors of tim10-1 mutant yeast | inhibition, % at 20 µM | S. cerevisiae tim10-1 ts strain growth, BacTiter-Glo, 24 h | AID 463190 | 2.2% of 330,000 active;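 active means inhibition of at least 40%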;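 further: mutant grown at 25 °C; 0% = DMSO wells with yeast and 100% = wells holding no yeast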
# SKKanGAS inh – SKKanGAS growth inhibition; S. pyogenes SKKanGAS, kanamycin growth, BacTiter-Glo, 6 h; inhibition, % at 7.5 µM; AID 1662; 1.3% of 300,000 active;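 active means mean replicate score, as percent of positive control median, at least 50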;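 further: strain carries kanamycin resistance gene driven by streptokinase promoter and grows in 40 µg/ml kanamycin; loss of luminescence reflects streptokinase promoter inhibition or plain growth inhibition; 0% = median of DMSO wells and 100% = positive control at its reference dose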
# PfHsp90 yeast 2 – reduces growth (ATP signal) of yeast expressing P. falciparum Hsp90; 0.32% of 310,000 active; inhibition, % at 9.4 µM; S. cerevisiae expressing PfHsp90, BacTiter-Glo ATP, 48 h; yeast lacking PDR1 and PDR3 efflux regulators; AID 504621;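 active means every replicate shows inhibition above about 80%, whatever the replicate mean, limit read from the data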;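 further: 0% = DMSO neutral controls and 100% = 20 µM radicicol positive controls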
# TIM10 inh – inhibits growth of TIM10 yeast strain; S. cerevisiae TIM10 strain growth, BacTiter-Glo luminescence, 24 h; inhibition, % at 10 µM; 1.4% of 330,000 active; AID 463195;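 active means inhibition of 40% or more at the single tested concentration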;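 further: wild-type TIM10 isogenic control strain grown at permissive 25 °C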
# tim23-1 inh – tim23-1 yeast growth inhibition | S. cerevisiae tim23-1 growth, BacTiter-Glo luminescence, 24 h | inhibition, % at 20 µM | 1.3% of 330,000 active;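 active means growth inhibition of the mutant yeast at or above 50%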;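 further: temperature-sensitive mutant grown at 25 °C; plate controls were DMSO-treated mutant yeast for no effect and medium wells lacking yeast for full effect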
# V-ATPase pH – yeast V-ATPase proton transport regulation by pHLuorin; 0.37% of 350,000 active; S. cerevisiae, pHLuorin cytosolic pH fluorescence; response, % at 10 µM; in the data active means response mostly above about 7.3%, no sharp cut-off; inactive means mostly below about 5.4%; further: actives read high
# tim10-1 conf – confirmation of tim10-1 mutant yeast growth inhibitors; shares compounds with tim10-1 inh; S. cerevisiae tim10-1 ts strain growth, BacTiter-Glo, 24 h; inhibition, % at 20 µM; 56% of 7,400 active; AID 463213;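 active means inhibition of yeast growth at or above a set limit in either of two repeat tests at 20 µM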;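 further: tim10-1 mutant grown at permissive 25 °C to find synthetic lethal compounds; 0% = DMSO yeast wells and 100% = medium wells without yeast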
# The depositor's hits bear a star; / = no result given. Shown are actives, neighbours in structure and some others; about 4.6% of the full set was active somewhere.
SMILES,tim10-1 inh,SKKanGAS inh,PfHsp90 yeast 2,TIM10 inh,tim23-1 inh,V-ATPase pH,tim10-1 conf
[O-][n+]1c(/C=C/c2ccccc2)ccc2ccccc21,49.0*,6.6,5.8,22.6,49.9,8.2,27.9
O=C(N/N=C/C=C/c1ccc([N+](=O)[O-])cc1)C1COc2ccccc2O1 (stereo not drawn),51.4*,-0.5,-7.9,19.1,35.1,-1.1,37.2*
Brc1ccc(-c2cn3c(n2)CCc2ccc4cccnc4c2-3)cc1,46.5*,75.9*,12.7,37.5,45.0,-0.7,31.6*
COc1ccc(C2=NN(C(=O)CCC(=O)O)C(c3ccc(OC)c(OC)c3)C2)cc1 (stereo not drawn),15.7,10.4,9.5,6.7,10.7,1.8,/
O=c1[nH][nH]c(-c2ccccc2)c1-c1ccccc1,/,/,/,/,/,-3.1,/
COC(=O)[C@]1(Cc2ccccc2)N[C@H](c2ccc(-c3ccccc3)cc2)[C@@H]2C(=O)N(C)C(=O)[C@@H]21,44.6*,2.4,11.9,13.5,18.2,-4.9,18.8
COC(=O)C(=O)C/C(=N/Nc1ncnc2ccccc12)c1ccc(Cl)cc1,4.7,11.8,1.3,1.6,8.6,1.0,/
Oc1ccccc1/C=N/Nc1nccnc1Cl,54.7*,18.6,/,28.2,28.4,3.7,19.5
O=C(Nc1nc(-c2cc(Cl)sc2Cl)cs1)c1ccccc1,44.1*,21.7,/,25.5,40.2,-0.8,28.3
O=C(Nc1nnc(C2=COCCO2)o1)c1ccc(Cl)cc1,56.8*,25.6,-33.2,11.2,23.5,0.6,31.5*
Cc1nc2cc(NS(=O)(=O)c3c(C)c(C)cc(C)c3C)ccc2s1,41.9*,9.8,10.6,30.1,28.7,-0.8,32.9*
O=C(CN(Cc1ccc(Br)cc1)S(=O)(=O)c1ccccc1)NCc1cccnc1,35.2,-6.4,7.9,2.4,16.8,-1.1,/
Clc1ccc(OCCn2cnc(Cl)c2Cl)cc1,13.7,-5.5,5.3,2.6,19.6,0.4,/
O=S(=O)(Nc1nc(-c2sccc2Cl)cs1)c1cc(Cl)ccc1Cl,43.1*,84.8*,-55.1,33.4,36.8,-3.4,13.3
CCOC(=O)c1ccc(NS(=O)(=O)c2c(C)[nH]c(C)c2C(=O)N2CCCCC2)cc1,5.4,-4.0,-5.3,6.2,5.2,1.2,/
COCCCNC(=S)N1CCN(c2nc(-c3ccccc3)cs2)CC1,40.0*,4.6,-25.5,5.8,35.7,-2.6,13.4
CCCCN(C(=O)C1=COCCO1)c1c(N)n(Cc2ccccc2)c(=O)[nH]c1=O,43.0*,1.3,0.4,-1.2,22.7,0.3,4.8
O=C(CN1C(=O)C2C3CCC(C3)C2C1=O)OCC(=O)c1ccccc1 (stereo not drawn),-7.1,-2.2,1.9,7.9,-6.4,-0.5,/
COc1ccc(CN(C(=O)COc2ccc(C)c(C)c2)C2CCS(=O)(=O)C2)cc1OC (stereo not drawn),8.2,-5.9,14.5,1.3,17.9,-1.6,/
Cc1ccc(S(=O)(=O)NC(=O)c2ccc(-c3ccc(-c4ccccc4)cc3)o2)c(C)c1,42.7*,25.4,/,-0.5,10.3,/,33.2*
Nc1ccc(/C=C/C(=O)c2ccco2)cc1,15.0,-1.3,-5.0,10.9,33.2,0.9,/
Cc1cc(NC2CCCCC2)nc(-c2ccccc2O)n1,37.1,-8.2,-14.3,27.3,27.8,0.8,/
Cc1cc(C)c(C)c(SCC(=O)Nc2oc(C)c3c(C)n[nH]c(=O)c23)c1C,21.7,7.7,7.2,13.4,14.8,1.4,/
OCCN1CCN(CC/C=C2/c3ccccc3Sc3ccc(Cl)cc32)CC1,44.3*,/,4.1,31.7,12.4,-3.6,25.8
Cc1ccc2cccc(OCCCOc3ccccc3F)c2n1,42.7*,19.2,-10.1,22.1,46.3,0.6,30.2
SMILES,tim10-1 inh,SKKanGAS inh,PfHsp90 yeast 2,TIM10 inh,tim23-1 inh,V-ATPase pH,tim10-1 conf
CCOC(=O)c1c(-c2ccccc2)csc1NC(=S)NC,42.3*,1.1,14.8,19.1,27.5,1.3,38.5*
Cn1c(N)c(C(=O)CSc2nnc(-c3c[nH]c4ccccc34)n2C2CC2)c(=O)[nH]c1=O,-3.9,/,-20.9,3.9,8.5,0.5,/
CC(CC(=O)Nc1nnc(CC(C)(C)C)s1)c1ccccc1 (stereo not drawn),10.2,5.1,-1.9,3.3,21.5,-0.6,/
CCOC(=O)c1c(=O)n(O)c2ccc(OC)cc2[n+]1[O-],9.7,6.7,10.6,-0.9,14.0,-2.9,/
COc1cc(C(=O)N2CCN(c3cccc(C)c3C)CC2)cc(OC)c1OC,42.0*,-6.5,-49.1,20.5,42.2,-3.3,1.6
FC(F)(F)c1ccc(N2CCN(c3cc(-c4ccccc4)nc4ncnn34)CC2)nc1,45.3*,23.2,-56.0,35.2,31.1,0.7,26.9
NC(=O)c1ccsc1NC(=O)c1cccs1,-2.4,1.8,7.9,19.9,36.5,0.1,/
COc1ccc(NC(=O)CN(C)C(=O)Cn2cnc3c2c(=O)n(C)c(=O)n3C)cc1,4.0,-3.1,-10.5,2.3,0.5,1.0,/
COc1cccc(Oc2nc(-c3ccncc3)nc3ccccc23)c1,41.5*,-3.2,/,22.4,46.9,-2.8,21.6
CC(C1CC1)N(C(=O)c1ccccc1O)c1ccccc1 (stereo not drawn),40.0,0.3,/,18.0,41.4,0.2,28.9
CC1CC(NC(=O)c2c(O)nc3ccccn3c2=O)CC(C)(C)C1 (stereo not drawn),/,/,-7.8,/,/,6.2,/
C/C(=N\Nc1ccc(Cl)c(Cl)c1)c1ccc(-n2ccnc2)cc1,46.1*,81.3*,-21.5,35.3,12.3,1.6,19.0
COc1nccc(C(F)(F)F)c1C(=O)NC(=O)Nc1ccccc1,12.5,10.7,16.5,10.7,13.0,0.0,/
CN1C(=O)C(O)(CC(=O)/C=C\c2ccc3c(c2)OCO3)c2ccccc21 (stereo not drawn),41.9*,/,12.5,35.5,39.5,-1.4,28.4
COc1ccc(-c2csc3ncnc(N4CCN(C(=O)c5ccco5)CC4)c23)cc1,35.3,2.7,-12.4,24.6,32.4,1.3,/
CCCCN(C)S(=O)(=O)c1cc(Br)cc2c1N(C(=O)C1CC1)CC2,41.8*,-7.9,-18.7,31.7,40.8,1.9,32.1*
CC(OC(=O)c1ccc2c(=O)n3c(nc2c1)CCC3)C(=O)NC1CCCCC1C (stereo not drawn),7.7,-6.6,-37.3,14.7,18.1,-0.6,/
CCc1cccc(CC)c1NC(=O)COC(=O)c1ccccc1-c1nc2ccccc2s1,44.4*,8.0,-0.1,9.8,26.4,2.6,19.2
CC(=O)Nc1ccc(OS(=O)(=O)c2ccccc2C)cc1,6.4,0.4,2.6,-4.3,8.6,-2.4,/
O=C(Nc1nnc(C2=COCCO2)o1)c1ccc([N+](=O)[O-])cc1,46.1*,-3.2,-23.6,9.9,21.9,1.5,34.9*
COCCOC(=O)C(C#N)c1nc2ccccc2nc1N1CCN(Cc2ccccc2)CC1 (stereo not drawn),25.0,9.3,23.1,23.4,25.4,4.9,/
